Data: ChEMBL document CHEMBL3433997, “St. Jude Leishmania screening dataset” (2016)
Values joined by “and” are separate entries in the source; they are usually repeats but may differ in a detail not shown here. Equal entries are not always repeated.

target: Solute carrier family 2, facilitated glucose transporter member 1 (Homo sapiens) (UniProt P11166); test: ST_JUDE_LEISH: Cytotoxicity at 2uM final concentration against transgenic Leishmania Mexicana promastigotes LmGLUT1 that are glucose transport deficient and complemented with the human glucose transporter GLUT1. Activity is measured by DNA content using SYBR green in vitro; type: functional
Sequence (P11166 whole entry): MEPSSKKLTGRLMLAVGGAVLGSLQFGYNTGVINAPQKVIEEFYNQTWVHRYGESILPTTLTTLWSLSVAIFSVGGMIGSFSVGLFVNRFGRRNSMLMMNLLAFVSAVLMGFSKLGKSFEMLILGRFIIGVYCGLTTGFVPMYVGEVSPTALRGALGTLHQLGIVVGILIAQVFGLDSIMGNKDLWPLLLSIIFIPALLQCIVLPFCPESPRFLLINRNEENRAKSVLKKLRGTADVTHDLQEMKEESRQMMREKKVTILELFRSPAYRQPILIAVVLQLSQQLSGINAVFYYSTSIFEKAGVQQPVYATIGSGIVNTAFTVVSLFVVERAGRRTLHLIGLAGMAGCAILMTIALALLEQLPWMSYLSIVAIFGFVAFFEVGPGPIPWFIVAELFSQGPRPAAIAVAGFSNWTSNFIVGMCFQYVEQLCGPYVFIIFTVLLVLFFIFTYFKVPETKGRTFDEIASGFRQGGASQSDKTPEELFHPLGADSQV

Question: How did the inhibition turn out when `O=C(/C=C/c1ccc(Cl)c(Cl)c1)NCCC1CCC(N2CCC(c3c[nH]c4ccc(O)cc34)CC2)CC1` (stereo not drawn) was run?
Answer: 0.48%

Question: Which inhibition does the source give for `O=[N+]([O-])c1ccc(Oc2c(Cl)cc(S(=O)(=O)N3CCC(CN4CCC(c5c[nH]c6ccccc56)CC4)CC3)cc2Cl)c(Cl)c1` here?
Answer: 1.89%

Question: `CCCCCCCN1C2CCC1CC(CCOc1ccnc3ccc(OC)cc13)C2` (stereo not drawn) was tested. Which inhibition did it give?
Answer: 11.4%

Question: With `COCCNCc1ccc(-c2ccc(CN(C(=O)Nc3ccccc3)C3CCN(Cc4ccccc4)CC3)cc2)cc1` as the molecule, how does the inhibition read?
Answer: 7.17%

Question: For `O=C(Nc1ccccc1C(F)(F)F)NC1CCC(CN2CCC(c3c[nH]c4ccccc34)CC2)CC1` (stereo not drawn), which inhibition is on record?
Answer: 7.14% and 3.61%

Question: Which inhibition does the source give for `CC[C@H]1CN2CC[C@@H]1C[C@H]2[C@H](O)c1ccnc2ccc(OC)cc12` here?
Answer: 0.79%

Question: For `CCOC(C(=O)OCCN(C(C)C)C(C)C)(c1ccccc1)c1ccccc1`, which inhibition is on record?
Answer: -0.14%

Question: `CC(Cc1ccc(NC(=O)[C@H](C)NCCc2cccc(Cl)c2)cc1)NCCc1cccc(Cl)c1` (stereo partly drawn) was tested. Which inhibition did it give?
Answer: 2.86%

Question: How did the inhibition turn out when `COCC(=O)N(Cc1ccccc1-c1ccc(CNCCc2ccccc2)cc1)C1CCN(Cc2ccccc2)CC1` was run?
Answer: 0.08%

Question: `COc1ccc(CN(C2CC2)C(C)C(=O)c2[nH]c(C)c(C(C)=O)c2C)cc1` (stereo not drawn) was tested. Which inhibition did it give?
Answer: -1.09%

Question: For `O=C(NC1CCC(CN2CCC(c3c[nH]c4ccccc34)CC2)CC1)c1cc(-c2ccccc2Cl)n(-c2cccc(Cl)c2)n1` (stereo not drawn), which inhibition is on record?
Answer: 3.93%

Question: Which inhibition does the source give for `COc1cccc(C=CC(=O)NC2CCC(CN3CCC(c4c[nH]c5ccccc45)CC3)CC2)c1OC` (stereo not drawn) here?
Answer: 1.83%

Question: Which inhibition does the source give for `O=C(/C=C/c1ccc(Cl)c(Cl)c1)N1CCC(CN2CCC(c3c(-c4ccc(F)cc4)[nH]c4ccccc34)CC2)CC1` here?
Answer: 0.15%

Question: For `CC(=O)C1(c2ccccc2)CCN(CCC2(c3ccc(Cl)c(Cl)c3)CN(C(=O)c3cccc(Cl)c3)CCO2)CC1` (stereo not drawn), which inhibition is on record?
Answer: -0.25%

Question: `Cc1ccc(-n2nc(C)c3c2NC(=O)CSC3c2ccsc2)cc1` (stereo not drawn) was tested. Which inhibition did it give?
Answer: 9.48%

Question: With `Cc1[nH]c2ccc([N+](=O)[O-])cc2c1C1=CCN(C)CC1` as the molecule, how does the inhibition read?
Answer: 1.47%

Question: How did the inhibition turn out when `O=C(Nc1ccc(CN2CCC(c3c[nH]c4ccc(O)cc34)CC2)cc1)c1ccc(-c2ccccc2)cc1` was run?
Answer: 5.73%

Question: For `O=C(Nc1cc(C(F)(F)F)cc(C(F)(F)F)c1)N1CCC(CN2CCC(c3c[nH]c4ccccc34)CC2)CC1`, which inhibition is on record?
Answer: 2.61%

Question: For `CC(C)CNCc1cccc(-c2cccc(CN(C(=O)NC3CCCCC3)C3CCN(Cc4ccccc4)CC3)c2)c1`, which inhibition is on record?
Answer: 8.3%

Question: For `COc1cc(NC(=O)c2nn(CCCN3CCC4(CC3)C(=O)NCN4c3ccccc3)cc2-c2ccc(Cl)c(Cl)c2)cc(OC)c1OC`, which inhibition is on record?
Answer: -0.06%

Question: Which inhibition does the source give for `O=C(c1cccs1)N(Cc1cccc(-c2ccc(CNC3CCCC3)cc2)c1)C1CCN(Cc2ccccc2)CC1` here?
Answer: 10.1%

Question: With `S=C(NCC1CCCCC1)NC1CCC(CN2CCC(c3c[nH]c4ccccc34)CC2)CC1` (stereo not drawn) as the molecule, how does the inhibition read?
Answer: 1.87%

Question: With `COc1cc2c(c(OC)c1OC)C[C@H]1c3c(cc4c(c3-2)OCO4)CCN1C` as the molecule, how does the inhibition read?
Answer: -0.22%

Question: Which inhibition does the source give for `O=C(CCc1ccco1)NC1CCN(CC2(c3ccc(Cl)cc3)CCC2)CC1` here?
Answer: 9.68%

Question: With `CC(C)CN1CCC(N(C)c2cc(NC(=O)c3cccc(F)c3)ccn2)CC1` as the molecule, how does the inhibition read?
Answer: -1.6%

Question: Which inhibition does the source give for `COCCNCc1cccc(-c2ccccc2CN(C(=O)Nc2ccccc2)C2CCN(Cc3ccccc3)CC2)c1` here?
Answer: -0.65%

Question: For `Cc1[nH]c2cc(F)ccc2c1C1=CCN(CCCCC2(C)C(=O)Nc3ccccc32)CC1` (stereo not drawn), which inhibition is on record?
Answer: 2.11%

Question: How did the inhibition turn out when `Cc1[nH]c2ccccc2c1C1CCN(CC2CCC(NC(=O)/C=C/c3ccc(Cl)c(Cl)c3)CC2)CC1` (stereo not drawn) was run?
Answer: 6.8%

Question: `CC(C)C[C@H](Nc1ccc(C#N)c2ccccc12)C(=O)N[C@@H]1CCCc2ccccc21` was tested. Which inhibition did it give?
Answer: 3.96%

Question: Which inhibition does the source give for `CNCCCN(C)C(=O)Oc1c(Br)c(C)nc(C)c1-c1ccc(Oc2ccc(OC(F)(F)F)cc2)cc1` here?
Answer: -0.18%

Question: How did the inhibition turn out when `O=C(CSc1ccc(Cl)cc1)NC1CCC(CN2CCC(c3c[nH]c4ccccc34)CC2)CC1` (stereo not drawn) was run?
Answer: 5.29%

Question: For `Oc1ccc2[nH]cc(C3=CCN(Cc4ccccc4)CC3)c2c1`, which inhibition is on record?
Answer: 11.2%

Question: For `OC(CNCc1ccccc1OC(F)F)c1cccc(C(F)(F)F)c1` (stereo not drawn), which inhibition is on record?
Answer: 1.52%

Question: With `CC(=O)N(Cc1cccc(-c2ccc(CNCCc3ccccc3)cc2)c1)C1CCN(Cc2ccccc2)CC1` as the molecule, how does the inhibition read?
Answer: 4.3%

Question: `Cc1ccc(C(=O)Nc2ccnc(N(C)C3CCN(Cc4cccc(O)c4)CC3)c2)cn1` was tested. Which inhibition did it give?
Answer: 3.48%

Question: With `Cc1ccc(C[C@@H](C)NC[C@H](O)c2cccc(C(F)(F)F)c2)cc1` as the molecule, how does the inhibition read?
Answer: 3.18%

Question: How did the inhibition turn out when `C/C=C1\CN2CC[C@H]1C[C@H]2[C@H](O)c1ccnc2ccc(O)cc12` was run?
Answer: -0.15%

Question: For `CNC(=O)c1ccc2[nH]cc(C3CCN(CC4CCN(C(=O)/C=C/c5ccc(Cl)c(Cl)c5)CC4)CC3)c2c1`, which inhibition is on record?
Answer: 1.1%

Question: With `CC(Cc1ccc(-c2nc3ccccc3[nH]2)cc1)NCC(O)c1cccc(C(F)(F)F)c1` (stereo not drawn) as the molecule, how does the inhibition read?
Answer: 1.35%

target: Hexose transporter 1 (Plasmodium falciparum) (UniProt O97467); test: ST_JUDE_LEISH: Cytotoxicity at 2uM final concentration against transgenic Leishmania Mexicana promastigotes LmPfHT that are glucose transport deficient and complemented with the Plasmodium falciparum hexose transporter. Activity is measured by DNA content using SYBR green in vitro; type: functional

Question: How did the inhibition turn out when `O=C(/C=C/c1ccc(Cl)c(Cl)c1)NCCC1CCC(N2CCC(c3c[nH]c4ccc(O)cc34)CC2)CC1` (stereo not drawn) was run?
Answer: 3.87%

Question: With `O=[N+]([O-])c1ccc(Oc2c(Cl)cc(S(=O)(=O)N3CCC(CN4CCC(c5c[nH]c6ccccc56)CC4)CC3)cc2Cl)c(Cl)c1` as the molecule, how does the inhibition read?
Answer: 0.25%

Question: How did the inhibition turn out when `CCCCCCCN1C2CCC1CC(CCOc1ccnc3ccc(OC)cc13)C2` (stereo not drawn) was run?
Answer: 8.68%

Question: For `COCCNCc1ccc(-c2ccc(CN(C(=O)Nc3ccccc3)C3CCN(Cc4ccccc4)CC3)cc2)cc1`, which inhibition is on record?
Answer: 4.93%

Question: With `O=C(Nc1ccccc1C(F)(F)F)NC1CCC(CN2CCC(c3c[nH]c4ccccc34)CC2)CC1` (stereo not drawn) as the molecule, how does the inhibition read?
Answer: 4.94% and 7.06%

Question: With `CC[C@H]1CN2CC[C@@H]1C[C@H]2[C@H](O)c1ccnc2ccc(OC)cc12` as the molecule, how does the inhibition read?
Answer: 0.55%

Question: Which inhibition does the source give for `CCOC(C(=O)OCCN(C(C)C)C(C)C)(c1ccccc1)c1ccccc1` here?
Answer: 0.41%

Question: For `CC(Cc1ccc(NC(=O)[C@H](C)NCCc2cccc(Cl)c2)cc1)NCCc1cccc(Cl)c1` (stereo partly drawn), which inhibition is on record?
Answer: 0.1%

Question: How did the inhibition turn out when `COCC(=O)N(Cc1ccccc1-c1ccc(CNCCc2ccccc2)cc1)C1CCN(Cc2ccccc2)CC1` was run?
Answer: 0.27%

Question: Which inhibition does the source give for `COc1ccc(CN(C2CC2)C(C)C(=O)c2[nH]c(C)c(C(C)=O)c2C)cc1` (stereo not drawn) here?
Answer: 1.96%

Question: With `O=C(NC1CCC(CN2CCC(c3c[nH]c4ccccc34)CC2)CC1)c1cc(-c2ccccc2Cl)n(-c2cccc(Cl)c2)n1` (stereo not drawn) as the molecule, how does the inhibition read?
Answer: 2.86%

Question: How did the inhibition turn out when `COc1cccc(C=CC(=O)NC2CCC(CN3CCC(c4c[nH]c5ccccc45)CC3)CC2)c1OC` (stereo not drawn) was run?
Answer: 2.37%

Question: For `O=C(/C=C/c1ccc(Cl)c(Cl)c1)N1CCC(CN2CCC(c3c(-c4ccc(F)cc4)[nH]c4ccccc34)CC2)CC1`, which inhibition is on record?
Answer: -1.9%

Question: `CC(=O)C1(c2ccccc2)CCN(CCC2(c3ccc(Cl)c(Cl)c3)CN(C(=O)c3cccc(Cl)c3)CCO2)CC1` (stereo not drawn) was tested. Which inhibition did it give?
Answer: -2.92%

Question: With `Cc1ccc(-n2nc(C)c3c2NC(=O)CSC3c2ccsc2)cc1` (stereo not drawn) as the molecule, how does the inhibition read?
Answer: 13.5%

Question: `Cc1[nH]c2ccc([N+](=O)[O-])cc2c1C1=CCN(C)CC1` was tested. Which inhibition did it give?
Answer: 1.63%

Question: Which inhibition does the source give for `O=C(Nc1ccc(CN2CCC(c3c[nH]c4ccc(O)cc34)CC2)cc1)c1ccc(-c2ccccc2)cc1` here?
Answer: 3.85%

Question: With `O=C(Nc1cc(C(F)(F)F)cc(C(F)(F)F)c1)N1CCC(CN2CCC(c3c[nH]c4ccccc34)CC2)CC1` as the molecule, how does the inhibition read?
Answer: 3.46%

Question: With `CC(C)CNCc1cccc(-c2cccc(CN(C(=O)NC3CCCCC3)C3CCN(Cc4ccccc4)CC3)c2)c1` as the molecule, how does the inhibition read?
Answer: 4.64%

Question: Which inhibition does the source give for `COc1cc(NC(=O)c2nn(CCCN3CCC4(CC3)C(=O)NCN4c3ccccc3)cc2-c2ccc(Cl)c(Cl)c2)cc(OC)c1OC` here?
Answer: 8.62%

Question: With `O=C(c1cccs1)N(Cc1cccc(-c2ccc(CNC3CCCC3)cc2)c1)C1CCN(Cc2ccccc2)CC1` as the molecule, how does the inhibition read?
Answer: 10%

Question: Which inhibition does the source give for `S=C(NCC1CCCCC1)NC1CCC(CN2CCC(c3c[nH]c4ccccc34)CC2)CC1` (stereo not drawn) here?
Answer: 3.66%

Question: For `COc1cc2c(c(OC)c1OC)C[C@H]1c3c(cc4c(c3-2)OCO4)CCN1C`, which inhibition is on record?
Answer: 1.49%

Question: How did the inhibition turn out when `O=C(CCc1ccco1)NC1CCN(CC2(c3ccc(Cl)cc3)CCC2)CC1` was run?
Answer: 8.13%

Question: Which inhibition does the source give for `CC(C)CN1CCC(N(C)c2cc(NC(=O)c3cccc(F)c3)ccn2)CC1` here?
Answer: 0.49%

Question: Which inhibition does the source give for `COCCNCc1cccc(-c2ccccc2CN(C(=O)Nc2ccccc2)C2CCN(Cc3ccccc3)CC2)c1` here?
Answer: -2.21%

Question: For `Cc1[nH]c2cc(F)ccc2c1C1=CCN(CCCCC2(C)C(=O)Nc3ccccc32)CC1` (stereo not drawn), which inhibition is on record?
Answer: 1.23%

Question: `Cc1[nH]c2ccccc2c1C1CCN(CC2CCC(NC(=O)/C=C/c3ccc(Cl)c(Cl)c3)CC2)CC1` (stereo not drawn) was tested. Which inhibition did it give?
Answer: 6.35%

Question: With `CC(C)C[C@H](Nc1ccc(C#N)c2ccccc12)C(=O)N[C@@H]1CCCc2ccccc21` as the molecule, how does the inhibition read?
Answer: 1.88%

Question: For `CNCCCN(C)C(=O)Oc1c(Br)c(C)nc(C)c1-c1ccc(Oc2ccc(OC(F)(F)F)cc2)cc1`, which inhibition is on record?
Answer: -3.25%

Question: For `O=C(CSc1ccc(Cl)cc1)NC1CCC(CN2CCC(c3c[nH]c4ccccc34)CC2)CC1` (stereo not drawn), which inhibition is on record?
Answer: 1.76%

Question: For `Oc1ccc2[nH]cc(C3=CCN(Cc4ccccc4)CC3)c2c1`, which inhibition is on record?
Answer: 10.5%

Question: For `OC(CNCc1ccccc1OC(F)F)c1cccc(C(F)(F)F)c1` (stereo not drawn), which inhibition is on record?
Answer: 1.17%

Question: `CC(=O)N(Cc1cccc(-c2ccc(CNCCc3ccccc3)cc2)c1)C1CCN(Cc2ccccc2)CC1` was tested. Which inhibition did it give?
Answer: 5.39%

Question: Which inhibition does the source give for `Cc1ccc(C(=O)Nc2ccnc(N(C)C3CCN(Cc4cccc(O)c4)CC3)c2)cn1` here?
Answer: 1.94%

Question: Which inhibition does the source give for `Cc1ccc(C[C@@H](C)NC[C@H](O)c2cccc(C(F)(F)F)c2)cc1` here?
Answer: 3.1%

Question: For `C/C=C1\CN2CC[C@H]1C[C@H]2[C@H](O)c1ccnc2ccc(O)cc12`, which inhibition is on record?
Answer: -0.16%

Question: With `CNC(=O)c1ccc2[nH]cc(C3CCN(CC4CCN(C(=O)/C=C/c5ccc(Cl)c(Cl)c5)CC4)CC3)c2c1` as the molecule, how does the inhibition read?
Answer: -0.15%

Question: `CC(Cc1ccc(-c2nc3ccccc3[nH]2)cc1)NCC(O)c1cccc(C(F)(F)F)c1` (stereo not drawn) was tested. Which inhibition did it give?
Answer: -1.73%
